Measurements published in PubChem BioAssay (NCI).
The panel holds about 83,000 compounds, 20% with a hit somewhere; the sample as a whole holds those more often.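 48-hour exposure, single concentration, 96-well plates; percent growth endpoint where 0 means no net growth. Active: below 10.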 Unmarked numbers belong to inactive results. The source made the active and inactive calls.

The compounds below were run on NCI-H23 lung (assay: NCI-60 one-dose screen, 48 h (100 = growth as untreated, 0 = no growth, -100 = all killed)). Details: 10 µM unless noted.
Protocol: Growth inhibition of the NCI-H23 human Non-Small Cell Lung tumor cell line is measured as a screen for anti-cancer activity. Cells are grown in 96 well plates and exposed to the test compound for 48 hours. Compounds are tested at a single concentration, which is 10^-5 M for most compounds. The reported endpoint is percent growth (GI% or GIPRCNT), where numbers from 0 - 100% represent growth inhibition, and numbers from -100% - 0 represent cell death. For example, a value of 40 represents 60% growth inhibition. A value of 0 means no net growth occurred over the course of the experiment. A value of -40 indicates 40% of cells at the beginning of the experiment died by the end of the experiment. A value of -100 means all cells are dead at the end of the experiment.
NCI-60 Human Tumor Cell Lines Screen was performed using the standard one-dose NCI protocol, which is described in more detail at https://dtp.cancer.gov/discovery_development/nci-60/default.htm.
Compounds with GIPRCNT values below 10 were considered active. Activity score was based on GIPRCNT using the following formula: […]
Score is 0 for GIPRCNT values of 100 or above, 50 for GIPRCNT values of 0, and 100 for GIPRCNT values of -100.
Work on `Cc1nn(Cc2ccccc2)cc1C(=O)Nc1sc2c(c1C(N)=O)CCC(=O)C2` yielded a growth of 12.6%.
`CN1CCC(=C2c3ccccc3C=Cc3ccccc32)CC1` showed a growth of 83.7%.
With `N=C(N)c1ccc(-c2ccc(-c3ccc(Cl)cn3)s2)cc1` the growth was 67.8%.
In the case of `Fc1ccc(Nc2nc3nonc3nc2Nc2ccc(F)cc2)cc1`, the growth is reported as 2.78% (active).
For `CN1CCN(c2ccc3nc(/N=C/c4ccc5sc(-c6ccc([N+](=O)[O-])cc6)nc5c4)sc3c2)CC1`, the growth was 99.4%.
With `C/C(=N\NC(=O)Cn1c(-c2ccc(S(C)(=O)=O)cc2)nc2cc(Cl)ccc21)c1ccc(Cl)cc1` the growth was 83%.
In the case of `CC(C)OC(=O)NNC(=O)c1ccncc1`, the growth is reported as 105%.
In the case of `Clc1cnc(Nc2ccc(OCCN3CCCC3)cc2)nc1NCc1ccco1`, the growth is reported as 10.2%.
Work on `N#Cc1cnn2c(-c3ccc(Cl)cc3)nc(NC3CC3)nc12` yielded a growth of 90.9%.
In the case of `C[C@H]1[C@H](C)CC[C@]2(C(=O)N3CCN(C)CC3)CC[C@]3(C)C(=CC[C@@H]4[C@@]5(C)C/C(=C/c6cccnc6)C(=O)C(C)(C)[C@@H]5CC[C@]43C)[C@H]12`, the growth is reported as -51.2% (active).
`OC(CBr)c1ccnc2ccccc12` (stereo not given) showed a growth of 96.8%.
With `Cc1nc(Nc2ccc(N)cc2)c2ccccc2n1` the growth was 86.8%.
Work on `O=C1/C(=C/c2ccc([N+](=O)[O-])cc2)COc2ccc(O)c(O)c21` yielded a growth of 11.1%.
In the case of `O=C1N/C(=N/O)S/C1=C/c1cn(-c2ccccc2)nc1-c1ccccc1`, the growth is reported as 88.1%.
With `Cc1cc(-c2ccc(N(C)C)cc2)c2sc(=O)[nH]c2n1` the growth was 82.6%.
`CN1C(=O)CCC(N2C(=O)c3cccc(NCCOCCOCCNC(=O)c4cc5c(o4)C(=O)c4ccccc4C5=O)c3C2=O)C1=O` (stereo not given) was tested, and the growth was -52.7% (active).
For `CSc1ccc(Cl)c(C(=O)Nc2sccc2C(N)=O)c1`, the growth was 97.9%.
With `COc1ccc2cc(-c3ccc(C(=O)NN)c(C)n3)ccc2c1` the growth was 95.5%.
For `Cc1nn(-c2ccccc2)c2c1C(c1ccc([N+](=O)[O-])cc1)C(C#N)=C(N)O2` (stereo not given), the growth was 98.4%.
`CCN(CC)CCOC(=O)N1c2ccccc2Sc2ccccc21` showed a growth of 104%.
`O=C(CCCCCCCn1cc(-c2cccnc2)nn1)Nc1ccccc1-c1ccccc1` gave a growth of 63.6%.
In the case of `COc1cc2oc(-c3cccc(C(=O)Nc4ccc(C#N)cc4)c3)cc(=O)c2c(O)c1OC`, the growth is reported as 38.2%.
With `CC(=O)Nc1ccc(C(=O)/C=C/c2ccccc2)cc1` the growth was 96.1%.
With `Cc1nc(Nc2ccccn2)sc1C(=O)/C=C/c1ccc(Br)cc1` the growth was 88.3%.
In the case of `CCN(CC)CC(O)CNc1c2ccc(Cl)cc2nc2ccc(OC)cc12` (stereo not given), the growth is reported as -39.1% (active).
`CC(=O)c1ccc2c(c1)CCN2` gave a growth of 102%.
`CCN(CC)CCCNC(=O)c1ccc(N)cc1O` was tested, and the growth was 95.5%.
In the case of `O=C(NCCOCCOCCOCCNC(=O)c1cc2c(o1)C(=O)c1ccccc1C2=O)NC12CC3CC(CC(C3)C1)C2`, the growth is reported as -45.7% (active).
Work on `CCNCCNc1cc(C2CCCC2)c(C#N)c2nc3ccccc3n12` yielded a growth of 69.6%.
Compound `CCn1nc(C#Cc2c(C)ccc3c(Nc4ccc(Cl)cc4)nccc23)c2c(N)ncnc21` has a growth of 18.4%.
In the case of `CCCCN(CCCC)CCCn1c(=O)c2sc3ncccc3c2n2nnc(-c3ccccc3)c12`, the growth is reported as 101%.
For `N=C(N)c1ccc(-c2ccc(-c3ccc(Cl)cc3Cl)o2)cc1`, the growth was 3.61% (active).
`COc1cccc(CCC2CCCN(c3cc(C)nc(N)n3)C2)c1` (stereo not given) showed a growth of 22.1%.
Compound `Cc1ccc(S(=O)(=O)NN/C(N)=N\S(=O)(=O)c2cc(C)c(Cl)cc2SCc2ccccc2)cc1` has a growth of 90.6%.
`CC(=O)C(C(C)=O)c1nc2sc3cc(Cl)ccc3n2c(=N)c1C#N` showed a growth of 81.4%.
With `NS(=O)(=O)Oc1ccc(-c2sc3cc(O)ccc3c2C(=O)c2ccc(OCCN3CCCCC3)cc2)cc1` the growth was 88%.
Compound `Cc1nc(Nc2ccc(NC(=S)Nc3ccccc3)cc2)c2ccccc2n1` has a growth of 91.6%.
`CN(C)c1ccc(C#Cc2c(F)cccc2Cl)cc1` showed a growth of 70.6%.
In the case of `Cc1c(C)c2c(c(C)c1NC(=O)/C=C\C(=O)O)CCC(C)(CCCC(C)CCCC(C)CCCC(C)C)O2` (stereo not given), the growth is reported as 60.8%.
`Clc1ccc(-c2nnc(Cn3ccnc3)o2)cc1` gave a growth of 93.9%.
